This is part of a sample that, as a whole, favours compounds with a hit. Of some 83,000 tested, about 20% had one in any assay.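 Step 1: grow cells in 96-well plates. Step 2: add test compound at a single concentration. Step 3: incubate 48 h. Step 4: record percent growth.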 Calls of active or inactive are those of the source. The calls were made as follows: active = growth percent below 10; inactive = the rest.
system: DU-145 prostate; experiment: NCI-60 one-dose screen, 48 h (100 = growth as untreated, 0 = no growth, -100 = all killed); conditions: 10 µM unless noted

SMILES | growth
C=C(C)COC(=O)c1ccccc1C(=O)OCC1(C)CO1 (stereo unspecified) | 104% (inactive)
COc1ccc(NC(=O)COc2ccccc2)c(C(N)=O)c1 | 23% (inactive)
O=c1nc(NO)[nH]c(=O)n1Cc1ccc(F)cc1 | 114% (inactive)
NC(=O)c1cc(I)ccc1NC(=O)COc1ccccc1 | 25% (inactive)
O=C(Nc1ccccc1O)c1ccc(NS(=O)(=O)c2cccc3cccnc23)cc1 | 49.1% (inactive)
CC(=O)OC[C@H](O)[C@@]1(O)CC[C@H]2[C@@H]3CCC4=CC(=O)CC[C@]4(C)[C@H]3[C@@H](O)C[C@@]21C | 93.7% (inactive)
COc1cc(NC(=O)COc2ccccc2)c(C(N)=O)cc1OC | 23.6% (inactive)
COc1ccc(Nc2[nH]n(C3=Nc4ccccc4Sc4ccccc43)c(=O)c2C#N)cc1 | 67% (inactive)
COc1c(Cl)ccc2c(-c3nc4cc(Cl)c(F)cc4s3)cc(=O)oc12 | 97.1% (inactive)
Cn1c2ccc(Cl)cc2c2nn(C(=O)c3ccccc3)c(=O)nc21 | 114% (inactive)
CC(=O)Nc1ccc(S(=O)(=O)N/N=C\c2ccc(Cl)c(Cl)c2)cc1 | 110% (inactive)
COc1ccc(/C=C(\C#N)c2ccc(OC)cc2)cc1 | 72.3% (inactive)
CCCCNNC(=O)c1ccc(Br)cc1 | 50.9% (inactive)
CC(=O)c1cc(C)c(OC(=O)c2ccccc2)c(C)c1 | 102% (inactive)
Clc1nc(-c2ccccn2)nc2sc3c(c12)CCCCCC3 | 22.6% (inactive)
Cc1ccc(C(=O)Nc2ccccc2N)cc1 | 73.5% (inactive)
